# Measured values as given in the supplement of paper PMC7156485.
# How the values were obtained:
# Conditions in all cases: concentration: 10 µM; 24 h
# HCC1569 [1] = assay: cell number relative to DMSO (% of DMSO); higher = more cells (less growth inhibition / toxicity)
# Method in brief: (§1)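 For HCC1569 and TDF cells, compounds at 10 µM were applied for 24 h at 37 °C in triplicate in 384-well plates. Cells were fixed in 3.7% formaldehyde, stained for H1.0 and with DAPI, and imaged at ×10 over six fields per well. The endpoint, H1.0 nuclear intensity or cell number, is shown as percent of the plate control using the median of replicates. Positional effects were smoothed for HCC1569 only.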
# TDF [2] = assay: as above
# Method in brief: as §1
# TDF [3] = assay: H1.0 immunofluorescence intensity relative to DMSO (% of DMSO); higher = stronger H1.0 induction, active = 120 or more
# Method in brief: as §1
# HCC1569 [4] = assay: H1.0 immunofluorescence intensity relative to DMSO (% of DMSO); higher = stronger H1.0 induction, active = 140 or more
# Method in brief: as §1
# 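Throughout, for H1.0 immunofluorescence intensity relative to DMSO: TDF is a line of transformed human dermal fibroblasts of mesenchymal origin.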
# 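Throughout, for cell number relative to DMSO: TDF denotes transformed human dermal fibroblasts of mesenchymal origin.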
compound,measurement,setting,value
CC(C)NCC(O)c1ccc(NS(C)(=O)=O)cc1.Cl (racemic),cell number,HCC1569 [1],108
same,cell number,TDF [2],100
same,H1.0 immunofluorescence intensity,TDF [3],92.6 (inactive)
same,H1.0 immunofluorescence intensity,HCC1569 [4],99.1 (inactive)
CCCCCCCCCCCCC(=O)O [Tridecanoic acid],cell number,HCC1569 [1],105
same,cell number,TDF [2],92.9
same,H1.0 immunofluorescence intensity,TDF [3],107 (inactive)
same,H1.0 immunofluorescence intensity,HCC1569 [4],101 (inactive)
CC(CN1c2ccccc2Sc2ccccc21)N(C)C.Cl (centres undefined) [Promethazine hydrochloride],cell number,HCC1569 [1],105
same,cell number,TDF [2],96.9
same,H1.0 immunofluorescence intensity,TDF [3],109 (inactive)
same,H1.0 immunofluorescence intensity,HCC1569 [4],106 (inactive)
CCOC(=O)C(CCc1ccccc1)NC(C)C(=O)N1C(C(=O)O)CC2CCCC21 (centres undefined) [Ramipril],cell number,HCC1569 [1],105
same,cell number,TDF [2],105
same,H1.0 immunofluorescence intensity,TDF [3],94.6 (inactive)
same,H1.0 immunofluorescence intensity,HCC1569 [4],111 (inactive)
NC(CO)C(=O)NNCc1ccc(O)c(O)c1O (centres undefined) [Benserazide],cell number,HCC1569 [1],95.2
same,cell number,TDF [2],82
same,H1.0 immunofluorescence intensity,TDF [3],101 (inactive)
same,H1.0 immunofluorescence intensity,HCC1569 [4],97.6 (inactive)
CC(CN1CCC(Cc2ccccc2)CC1)C(O)c1ccc(O)cc1.Cl (centres undefined) [Ro 25-6981 hydrochloride],cell number,HCC1569 [1],105
same,cell number,TDF [2],101
same,H1.0 immunofluorescence intensity,TDF [3],86.4 (inactive)
same,H1.0 immunofluorescence intensity,HCC1569 [4],96.6 (inactive)
Cc1ccccc1N1C(=O)c2cc(S(N)(=O)=O)c(Cl)cc2NC1C (centres undefined) [Metolazone],cell number,HCC1569 [1],104
same,cell number,TDF [2],110
same,H1.0 immunofluorescence intensity,TDF [3],89.8 (inactive)
same,H1.0 immunofluorescence intensity,HCC1569 [4],91.1 (inactive)
Nc1nc(N)c2nc(CNc3ccc(C(=O)NC(CCC(=O)O)C(=O)O)cc3)cnc2n1 (centres undefined) [Aminopterin],cell number,HCC1569 [1],80.8
same,cell number,TDF [2],87.6
same,H1.0 immunofluorescence intensity,TDF [3],87.8 (inactive)
same,H1.0 immunofluorescence intensity,HCC1569 [4],75.9 (inactive)
C#CC1(O)CCC2C3C(C)CC4=C(CCC(=O)C4)C3CCC21C (centres undefined) [Tibolone],cell number,HCC1569 [1],100
same,cell number,TDF [2],96.7
same,H1.0 immunofluorescence intensity,TDF [3],102 (inactive)
same,H1.0 immunofluorescence intensity,HCC1569 [4],110 (inactive)
Nc1nc2ccc(OC(F)(F)F)cc2s1 [Riluzole],cell number,HCC1569 [1],98.4
same,cell number,TDF [2],98.6
same,H1.0 immunofluorescence intensity,TDF [3],94.6 (inactive)
same,H1.0 immunofluorescence intensity,HCC1569 [4],94.6 (inactive)
Nc1nccc2c1ncn2C1OC(CO)C(O)C1O (centres undefined) [3-deazaadenosine],cell number,HCC1569 [1],97
same,cell number,TDF [2],88.2
same,H1.0 immunofluorescence intensity,TDF [3],93.7 (inactive)
same,H1.0 immunofluorescence intensity,HCC1569 [4],88.8 (inactive)
O=C(NCCCNc1nc(Nc2cccc(NC(=O)N3CCCC3)c2)ncc1I)c1cccs1,cell number,HCC1569 [1],62
same,cell number,TDF [2],42.3
same,H1.0 immunofluorescence intensity,TDF [3],114 (inactive)
same,H1.0 immunofluorescence intensity,HCC1569 [4],134 (inactive)
O=C(Nc1ccc(Cl)cc1)C1CCCN(C(=O)c2cccc(-c3ccco3)c2)C1 (centres undefined),cell number,HCC1569 [1],86.8
same,cell number,TDF [2],98.7
same,H1.0 immunofluorescence intensity,TDF [3],95.1 (inactive)
same,H1.0 immunofluorescence intensity,HCC1569 [4],116 (inactive)
O=C1NC(=O)c2cc(Nc3ccc(F)cc3)c(Nc3ccc(F)cc3)cc21,cell number,HCC1569 [1],93.4
same,cell number,TDF [2],110
same,H1.0 immunofluorescence intensity,TDF [3],93.4 (inactive)
same,H1.0 immunofluorescence intensity,HCC1569 [4],133 (inactive)
Cl.O=C(c1ccc(OCCN2CCCCC2)cc1)c1c(-c2ccc(O)cc2)sc2cc(O)ccc12 [Raloxifene hydrochloride],cell number,HCC1569 [1],90.1
same,cell number,TDF [2],100
same,H1.0 immunofluorescence intensity,TDF [3],109 (inactive)
same,H1.0 immunofluorescence intensity,HCC1569 [4],121 (inactive)
NC(=O)c1cccc(-c2cc(Nc3ccc(OC(F)(F)F)cc3)ncn2)c1 [Bcr-abl Inhibitor],cell number,HCC1569 [1],89.5
same,cell number,TDF [2],92.8
same,H1.0 immunofluorescence intensity,TDF [3],98.5 (inactive)
same,H1.0 immunofluorescence intensity,HCC1569 [4],124 (inactive)
"CCCC1=C(c2ccc(O)cc2)N(c2ccc(O)cc2)NC1=C1C=CC(=O)C=C1 [1,3,5-tris(4-hydroxyphenyl)-4-propyl-1H-pyrazole]",cell number,HCC1569 [1],98.3
same,cell number,TDF [2],107
same,H1.0 immunofluorescence intensity,TDF [3],92.5 (inactive)
same,H1.0 immunofluorescence intensity,HCC1569 [4],99.1 (inactive)
CC1=CCCC(C)(O)C=CC(C(C)C)C(OC(=O)c2ccc(O)cc2)C1 (centres undefined) [Feroline],cell number,HCC1569 [1],102
same,cell number,TDF [2],96
same,H1.0 immunofluorescence intensity,TDF [3],102 (inactive)
same,H1.0 immunofluorescence intensity,HCC1569 [4],93.3 (inactive)
O=C(Nc1cc(C(=O)Nc2ccc(S(=O)(=O)[O-])cc2S(=O)(=O)[O-])cc(C(=O)Nc2ccc(S(=O)(=O)[O-])cc2S(=O)(=O)[O-])c1)Nc1cc(C(=O)Nc2ccc(S(=O)(=O)[O-])cc2S(=O)(=O)[O-])cc(C(=O)Nc2ccc(S(=O)(=O)[O-])cc2S(=O)(=O)[O-])c1.[Na+].[Na+].[Na+].[Na+].[Na+] [NF449 octasodium salt],cell number,HCC1569 [1],97.4
same,cell number,TDF [2],92.8
same,H1.0 immunofluorescence intensity,TDF [3],89.6 (inactive)
same,H1.0 immunofluorescence intensity,HCC1569 [4],108 (inactive)
COCc1c(C(C)C)nc(C(C)C)c(C=CC(O)CC(O)CC(=O)O)c1-c1ccc(F)cc1 (centres undefined) [Cerivastatin],cell number,HCC1569 [1],97.3
same,cell number,TDF [2],39
same,H1.0 immunofluorescence intensity,TDF [3],166 (active)
same,H1.0 immunofluorescence intensity,HCC1569 [4],98.3 (inactive)
O=c1c(OC2OC(C(O)CO)C(O)C2O)c(-c2ccc(O)c(O)c2)oc2cc(O)cc(O)c12 (centres undefined) [Isoquercitrine],cell number,HCC1569 [1],103
same,cell number,TDF [2],105
same,H1.0 immunofluorescence intensity,TDF [3],102 (inactive)
same,H1.0 immunofluorescence intensity,HCC1569 [4],87.9 (inactive)
